uPA generation = cell surface uPA generation inhibition. cell surface uPA generation assay, qHTS. Potency, µM (series often up to 38.3 µM), without a hit: top-dose activity change, negative = inhibition, hits mostly inhibitors. actives 0.31% (n = 330,000). AID 540303; active means well fitted inhibition curve with a large enough effect; inconclusive means small, poorly fitted or top-dose-only effect; inactive means no such curve, though single readings can be large or run the other way; tested in mouse RAW 264.7 cells; further: potency means the concentration at half of the fitted maximal effect; nearly all actives have a fitted effect of over 55% in size
HT1080-NT tox = kills 2HG-producing HT-1080-NT fibrosarcoma cells. AID 686970. Potency, µM (top dose mostly 46.1 µM), for inactives: at the highest dose activity, negative = less viability, usual class: cytotoxic. HT-1080-NT fibrosarcoma viability, CellTiter-Glo ATP luminescence, 48 h. actives 1.6% (n = 360,000);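 further: NT is the 2HG producing partner of a matched IDH1 knockdown line; potency means the concentration at half of the fitted maximal effect; 0% = DMSO-treated cells and -100% = media-only wells without cells; nearly all actives have a fitted effect of over 55% in size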
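A 48-hour cytotoxicity screen used HT-1080-NT cells plated 2 hours before compound delivery. ATP-based CellTiter-Glo luminescence measured viability, normalized to DMSO and no-cell controls.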
DT40 TDP1 no CPT = qHTS for Inhibitors of human tyrosyl-DNA phosphodiesterase 1 (TDP1): qHTS in cells in absence of CPT. DT40 Tdp1-/- hTDP1 cells, no CPT, ATP luminescence, 48 h. Potency, µM (doses to about 46.2 µM), for inactives: at the top dose activity change, negative = growth inhibition, actives largely listed as inhibitors. actives 15% (n = 420,000). AID 686978, 2013; further: potency means the concentration at half of the fitted maximal effect; nearly all actives have a fitted effect of over 55% in size
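Seeded 400 DT40-hTDP1 cells/well (vehicle DMSO, no 20 nM CPT); pinned compounds; ≥48 hr at 37 °C; CellTiter-Glo luminescence as viability measure.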
IL1B secr inh = inhibitors of inflammasome signaling (IL-1 beta secretion); activity change, % at 57.5 µM; actives 4.7% (n = 360,000); AID 743279; THP-1 LPS/ATP IL-1B secretion, AlphaLISA, 16 h; active compounds read low; in the data active means activity change below about -50%; inconclusive means mostly about -30% to -49%
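THP-1 cells pretreated 1 hr with compounds (up to 57.5 uM final), then stimulated with LPS (250 ng/mL final) plus ATP (1.25 mM final); secreted IL-1B measured by AlphaLISA after 16 hr, decreased signal indicating inhibition.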
TDP1 cell CPT = growth inhibition of DT40 Tdp1-/-;hTDP1 cells with camptothecin (screen for TDP1 inhibitors); actives 12% (n = 420,000); chicken DT40 Tdp1-/-;hTDP1 cells + 20 nM CPT, ATP luminescence, 48 h; Potency, µM (doses to about 46.2 µM), for inactives: top-dose activity change, negative = growth inhibition, hits mostly inhibitors; further: potency means the concentration at half of the fitted maximal effect; nearly all actives have a fitted effect of over 55% in size
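Cell growth measured by CellTiter-Glo luminescence after a minimum 48 h, 37 C compound exposure with 20 nM CPT in Tdp1-knockout DT40 cells stably expressing hTDP1, seeded 400/well; qHTS titration format.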
HT1080 IDH1KD tx = toxicity to HT-1080 IDH1 knockdown cells (counter line); Potency, µM (highest dose often 46.1 µM), for inactives: top-dose activity, negative = toxicity, actives largely listed as cytotoxic; actives 2% (n = 360,000); HT-1080 IDH1 knockdown viability, ATP luminescence, 48 h;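 further: potency means the concentration at half of the fitted maximal effect; 0% = DMSO wells and -100% = cell-free medium wells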
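HT-1080-IDH1KD cells (IDH1 knocked down), 750/well in RPMI with 5% FBS, treated with compound 48 h at 37 degrees C. Viability by CellTiter-Glo luminescence, normalised to DMSO and no-cell wells; concentration-response curves classed.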
Active calls of the source: *; i = inactive; ? = inconclusive; . = no result given; ! = not confirmed by another sample; [ ] = dose if it differs, or a comment. The list is not random: actives were taken first. Their share in the collection is about 19%. Unless noted, the call rests on the fitted dose curve; in most records, active means well fitted curve in the direction sought with a large enough effect; inconclusive means small, poorly fitted or top-dose-only effect, or another doubt; inactive means no such curve, though single readings can be large; an effect the other way counts as inactive or inconclusive. Unless noted, on the % scale 0 is the no-effect control and ±100 the full control effect.

SMILES	uPA generation	HT1080-NT tox	DT40 TDP1 no CPT	IL1B secr inh	TDP1 cell CPT	HT1080 IDH1KD tx
CCCC(O)(c1ccccc1)C(CN1CCOCC1)c1ccccc1 (configuration not stated)	-4.2%	6.2%	?	25.9	20.6µM*	12.3%
COc1ccc(OC)c(C(=O)/C=C/c2ccccc2C(F)(F)F)c1	-16.0%	?	20.6µM*	-109.6*	25.9µM*	?
COc1ccc(-c2nnn(CC(=O)N(CC(=O)NC3CCCC3)Cc3ccco3)n2)cc1OC	-4.5%	9.6%	-6.1%	6.1	-2.4%	11.9%
CC(C)(C)n1nnnc1C(c1cccs1)N1CCN(Cc2ccc3c(c2)OCO3)CC1 (configuration not stated)	-3.2%	5.8%	?	-20.8	-2.2%	4.9%
O=c1[nH]c2cc3c(cc2cc1CN(Cc1ccccc1)Cc1nnnn1Cc1ccco1)OCCO3	8.2%	13.4%	?	-59.2*	?	?
COc1ccc(-c2onc(C)c2C)cc1S(=O)(=O)Nc1cc(Cl)ccc1C	.	.	3.66µM*	.	3.66µM*	.
C/C(CC(=O)Nc1ccccn1)=N\NC(=O)c1ccccc1O	-9.6%	20.6µM*	16.4µM*	144.8	4.11µM*	9.2µM*
CCCCn1c(=O)c(CCC(=O)OCC(=O)NCc2ccc(OC)c(OC)c2)nc2ccccc21	-4.4%	-9.3%	-3.2%	22.8	-11.1%	0.2%
O=C(c1ccc(-n2cncn2)c2ccoc12)N1CCOCC1	.	8.7%	-9.3%	13.9	1.1%	28.3%
Cc1ccc(SCC(=O)OCC(=O)NCCc2ccccc2)cc1C	-0.1%	2.4%	7.1%	16.8	1.5%	5.3%
CC(C)N1C/C(=C/c2ccsc2)C(=O)/C(=C/c2ccsc2)C1	-12.2%	?	5.8µM*	-95.6*	2.91µM*	?
CC(C)(C)OC(=O)C[C@H]1C/C=C\C[C@@H](CC(=O)NCCO)C(=O)NC[C@@H](c2ccccc2)OC1=O	6.3%	1.5%	-0.9%	-2.2	-15.4%	-0.6%
CCc1cc(C(=O)Nc2cc(S(=O)(=O)N3CCCCC3)ccc2N2CCN(C)CC2)sc1C	.	?	4.11µM*	-70.4*	4.61µM*	?
C#CCN(C[C@@H]1[C@@H](OC(=O)NCC2CCCCC2)[C@@H](OC(=O)NCC2CCCCC2)CN(C(=O)OC(C)C)N1C(=O)OC(C)C)S(=O)(=O)c1ccc(C)cc1	.	-2.3%	7.31µM*	-11.7	9.2µM*	-5.8%
CC(=O)c1cccc(NC(=O)C2=CC(c3ccc4c(c3)OCO4)=NS(=O)(=O)N2C)c1	1.0%	-1.8%	16.4µM*	-15.9	?	0.5%
O=C1NC[C@@H](CCCCN2C[C@H](Cc3ccc(O)cc3)N(CCC3CCCCC3)C(=O)C2=O)N(CC2CCCCC2)C1=O	.	?	-11.5%	-26.9	-10.1%	?
FC(F)(F)c1cc(CN2CCC3(CCNCC3)CC2)cc(C(F)(F)F)c1	.	.	4.61µM*	.	6.51µM*	.
O=C(c1ccc2c(c1)N(Cc1c(F)cccc1Cl)C(=O)c1ccccc1S2)N1CCOCC1	.	.	?	.	-20.0%	.
CCOC(=O)C1=C(CNCc2ccc(C)cc2)NC(=O)NC1c1ccc(OC)cc1 (configuration not stated)	-8.3%	?	20.6µM*	14.9	20.6µM*	9.2µM*
CCCNC(=S)NC1CC2CCCC(C1)N2Cc1ccccc1OC (configuration not stated)	.	-2.6%	-25.2%	-5.0	-13.9%	6.2%
COc1ccccc1CCCNC(=O)C1CCC(=O)N(Cc2ccccc2F)C1 (configuration not stated)	-3.9%	1.0%	?	-2.3	?	-9.7%
CCCC(=O)N1CCN(c2nnc(-c3ccccc3)c3ccccc23)CC1	13.5%	-1.2%	-13.8%	-51.3*	-18.6%	0.3%
Cc1ccccc1-c1cc(=O)c2ccccc2o1	?	-18.9%	?	-12.8	20.6µM*	-7.9%
O=C(CCCn1c(=S)[nH]c2cc3c(cc2c1=O)OCO3)N1CCN(c2ncccn2)CC1	.	6.2%	?	-8.5	?	3.3%
Cc1ccc2c(c1)c1c3n2CCN(C(=O)CCl)C3CCC1 (configuration not stated)	-12.0%	16.4µM*	3.26µM*	-98.6*	4.61µM*	?
SMILES	uPA generation	HT1080-NT tox	DT40 TDP1 no CPT	IL1B secr inh	TDP1 cell CPT	HT1080 IDH1KD tx
COc1cccc(CC2(CO)CCCN(Cc3ccc(CN4CCCCC4)s3)C2)c1 (configuration not stated)	-12.2%	-20.9%	?	-11.4	20.6µM*	-8.8%
CCC(=O)N(CCc1ccc(S(N)(=O)=O)cc1)C1CC(=O)N(c2ccc(OC)cc2)C1=O (configuration not stated)	1.9%	14.8%	-8.2%	4.8	-2.9%	21.9%
CC1(C)CC(=O)c2cnc(NC(=O)Cc3ccc(Cl)cc3)nc2C1	5.1%	18.4%	23.1µM*	17.9	?	29.6%
CC(C)NC(=O)C1(C)Cc2c(-c3ccc(N(C)C)cc3)ccnc2O1 (configuration not stated)	.	-4.4%	4.11µM*	8.2	4.11µM*	-2.1%
COc1ccc(F)cc1-c1cc(C(=O)NCc2cccc(C(F)(F)F)c2)[nH]n1	.	-26.9%	?	0.0	?	?
CCCS(=O)(=O)NC(=O)C1(C)CCCN(C(=O)c2ccc(F)cc2Cl)C1 (configuration not stated)	.	?	-6.5%	29.7	-9.6%	9.1%
O=C(Nc1nc2ccccc2n1CCN1CCOCC1)c1ccccc1	2.2%	-10.6%	-25.1%	6.4	-29.4%	-4.4%
Cc1ccc(NS(=O)(=O)c2ccc(C(=O)N3CCN(c4ccccn4)CC3)cc2)cc1	-7.4%	-5.8%	11.6µM*	-18.5	13µM*	-3.3%
CCc1ccc(-c2nc3cc(NC(=O)c4ccc(F)cc4)ccc3o2)cc1	.	.	?	.	-15.0%	.
CCN=C1S/C(=C\c2ccc(O)c(OCC)c2)C(=O)N1CC	-5.8%	-17.6%	20.6µM*	i	25.9µM*	-24.3%
O=C(CNc1cccc([N+](=O)[O-])c1)NCCCc1ccccc1	-0.1%	-6.0%	?	-95.7*	-3.2%	-4.5%
CS(=O)(=O)N1CCN(C(=O)c2cc(-c3cccnc3)nc3ccc(Br)cc23)CC1	-2.3%	-3.6%	9.2µM*	61.0	-4.1%	-12.5%
COc1cccc(CNC(=O)c2sc3nc(C)cc(C)c3c2-n2cccc2)c1OC	.	.	?	.	23.1µM*	.
O=C(Cc1cccc2ccccc12)NCC(=O)N1CCN(CC(=O)Nc2ccc(F)cc2)CC1	.	-15.4%	18.4µM*	14.7	?	-7.9%
CCO[C@@H]1OC(C(=O)N2CCCCCCC2)=C[C@H](c2csc3ccccc23)[C@H]1CCCO	-0.7%	8.9%	23.1µM*	?	20.6µM*	0.5%
O=C1c2ccccc2C(Nc2ccc(-c3nc4ccccc4[nH]3)cc2)N1Cc1ccco1 (configuration not stated)	-1.0%	-4.0%	18.4µM*	-1.5	?	-13.8%
CCO[C@H]1OC(C(=O)N2CCOCC2)=C[C@@H](c2cn(C(C)=O)c3ccccc23)[C@@H]1CCCO	3.6%	-4.9%	-20.2%	8.9	-16.8%	6.7%
CCOC(=O)C1=C(CN2CCCCC2)NC(=O)NC1c1cc(C)ccc1C (configuration not stated)	-8.1%	0.6%	?	4.3	?	-9.4%

Source: PubChem BioAssay (National Center for Advancing Translational Sciences (NCATS))
